Assay results reported in ChEMBL document CHEMBL1961873, “Compounds: GSK PKIS; Assays: Nanosyn kinase panel” (2012).

Assays:
[1] = target: Mast/stem cell growth factor receptor Kit (Homo sapiens) (UniProt P10721); details: at 1 µM
[2] = test system: Mast/stem cell growth factor receptor Kit (Homo sapiens), P10721 [D816V]; details: at 0.1 µM
[3] = test system: Mast/stem cell growth factor receptor Kit (Homo sapiens), P10721 [D816V]; details: at 1 µM
[4] = test system: Mast/stem cell growth factor receptor Kit (Homo sapiens), P10721 [T670I]; details: at 0.1 µM
[5] = test system: Mast/stem cell growth factor receptor Kit (Homo sapiens), P10721 [T670I]; details: at 1 µM
[6] = test system: Mast/stem cell growth factor receptor Kit (Homo sapiens), P10721 [V560G]; details: at 0.1 µM
[7] = test system: Mast/stem cell growth factor receptor Kit (Homo sapiens), P10721 [V560G]; details: at 1 µM
[8] = target: Tyrosine-protein kinase Lck (Homo sapiens) (UniProt P06239); details: at 0.1 µM
[9] = target: Tyrosine-protein kinase Lck (Homo sapiens) (UniProt P06239); details: at 1 µM
[10] = target: Leukocyte tyrosine kinase receptor (Homo sapiens) (UniProt P29376); details: at 0.1 µM
Sequence of Leukocyte tyrosine kinase receptor (Homo sapiens) (P29376 whole entry): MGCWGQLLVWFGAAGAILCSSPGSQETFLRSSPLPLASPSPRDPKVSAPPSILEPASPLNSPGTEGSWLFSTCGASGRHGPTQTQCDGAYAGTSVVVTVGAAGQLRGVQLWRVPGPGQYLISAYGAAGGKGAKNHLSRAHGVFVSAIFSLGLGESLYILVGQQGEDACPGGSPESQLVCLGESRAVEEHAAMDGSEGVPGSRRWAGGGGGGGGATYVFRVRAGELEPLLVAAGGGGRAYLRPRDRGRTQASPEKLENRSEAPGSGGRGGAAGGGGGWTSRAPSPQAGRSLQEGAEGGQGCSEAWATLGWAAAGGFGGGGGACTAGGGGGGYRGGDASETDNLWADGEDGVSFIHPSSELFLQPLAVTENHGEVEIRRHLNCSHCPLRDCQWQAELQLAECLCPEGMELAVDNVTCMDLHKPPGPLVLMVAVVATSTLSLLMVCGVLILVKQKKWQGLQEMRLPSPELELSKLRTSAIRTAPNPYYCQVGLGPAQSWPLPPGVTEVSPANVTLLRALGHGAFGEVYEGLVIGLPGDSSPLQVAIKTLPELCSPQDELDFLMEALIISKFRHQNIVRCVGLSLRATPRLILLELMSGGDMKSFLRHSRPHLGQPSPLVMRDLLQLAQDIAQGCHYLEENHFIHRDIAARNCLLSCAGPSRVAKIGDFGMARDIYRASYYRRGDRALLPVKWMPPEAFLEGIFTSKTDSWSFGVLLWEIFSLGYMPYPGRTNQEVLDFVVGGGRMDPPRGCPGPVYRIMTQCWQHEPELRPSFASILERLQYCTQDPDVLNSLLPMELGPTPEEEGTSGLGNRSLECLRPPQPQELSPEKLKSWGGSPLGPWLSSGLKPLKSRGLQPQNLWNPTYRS

Sequence of Mast/stem cell growth factor receptor Kit (Homo sapiens), P10721 [V560G] (P10721 whole entry V560G): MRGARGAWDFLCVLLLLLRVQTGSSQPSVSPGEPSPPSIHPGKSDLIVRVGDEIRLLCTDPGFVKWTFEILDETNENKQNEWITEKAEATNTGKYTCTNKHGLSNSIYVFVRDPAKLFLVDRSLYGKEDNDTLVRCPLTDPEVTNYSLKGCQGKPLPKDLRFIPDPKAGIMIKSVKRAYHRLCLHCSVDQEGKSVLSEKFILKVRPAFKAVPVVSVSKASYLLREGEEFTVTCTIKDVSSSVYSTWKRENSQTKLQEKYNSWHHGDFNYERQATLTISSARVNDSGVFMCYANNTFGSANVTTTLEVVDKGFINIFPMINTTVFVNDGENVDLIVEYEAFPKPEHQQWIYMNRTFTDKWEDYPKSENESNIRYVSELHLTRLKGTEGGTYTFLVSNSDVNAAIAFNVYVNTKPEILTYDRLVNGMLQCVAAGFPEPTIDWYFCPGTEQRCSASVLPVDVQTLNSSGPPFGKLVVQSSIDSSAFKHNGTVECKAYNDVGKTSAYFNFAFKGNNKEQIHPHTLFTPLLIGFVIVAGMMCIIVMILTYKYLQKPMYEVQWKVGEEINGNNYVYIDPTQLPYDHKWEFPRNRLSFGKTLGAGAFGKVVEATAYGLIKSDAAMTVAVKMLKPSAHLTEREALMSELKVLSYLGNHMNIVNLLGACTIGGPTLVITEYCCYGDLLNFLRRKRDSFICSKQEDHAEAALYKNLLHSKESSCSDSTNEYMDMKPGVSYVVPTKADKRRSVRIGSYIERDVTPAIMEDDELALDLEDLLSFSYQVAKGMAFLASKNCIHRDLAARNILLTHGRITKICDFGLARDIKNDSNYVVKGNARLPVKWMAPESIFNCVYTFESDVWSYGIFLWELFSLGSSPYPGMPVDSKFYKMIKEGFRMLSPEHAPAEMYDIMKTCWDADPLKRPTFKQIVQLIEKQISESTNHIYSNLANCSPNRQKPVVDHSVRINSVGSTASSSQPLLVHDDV
Sequence of Mast/stem cell growth factor receptor Kit (Homo sapiens), P10721 [T670I] (P10721 whole entry T670I): as the sequence (P10721 whole entry V560G) above, with G560V, T670I counted along it
Sequence of Mast/stem cell growth factor receptor Kit (Homo sapiens), P10721 [D816V] (P10721 whole entry D816V): as the sequence (P10721 whole entry V560G) above, with G560V, D816V counted along it
Sequence of Mast/stem cell growth factor receptor Kit (Homo sapiens) (P10721 whole entry): as the sequence (P10721 whole entry V560G) above, with G560V counted along it
Sequence of Tyrosine-protein kinase Lck (Homo sapiens) (P06239 2-509 limits assumed): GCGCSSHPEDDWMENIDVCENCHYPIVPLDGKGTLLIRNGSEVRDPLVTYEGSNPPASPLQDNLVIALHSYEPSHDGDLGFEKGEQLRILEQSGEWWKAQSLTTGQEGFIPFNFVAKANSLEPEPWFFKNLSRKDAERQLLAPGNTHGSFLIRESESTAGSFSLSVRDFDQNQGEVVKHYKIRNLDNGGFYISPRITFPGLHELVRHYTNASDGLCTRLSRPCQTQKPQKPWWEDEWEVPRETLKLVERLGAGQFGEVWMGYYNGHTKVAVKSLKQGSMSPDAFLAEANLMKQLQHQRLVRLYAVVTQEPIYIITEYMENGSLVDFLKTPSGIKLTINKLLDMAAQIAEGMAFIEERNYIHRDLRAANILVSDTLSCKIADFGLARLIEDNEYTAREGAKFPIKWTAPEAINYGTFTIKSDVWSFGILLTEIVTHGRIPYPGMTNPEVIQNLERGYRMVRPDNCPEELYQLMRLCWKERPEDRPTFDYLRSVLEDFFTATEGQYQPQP

Structure (SMILES) | inhibition [1] [%] | inhibition [2] [%] | inhibition [3] [%] | inhibition [4] [%] | inhibition [5] [%] | inhibition [6] [%] | inhibition [7] [%] | inhibition [8] [%] | inhibition [9] [%] | inhibition [10] [%]
O=C(O[C@H]1CN[C@H](C#Cc2cc3ncnc(Nc4ccc(Cc5ccccc5)cc4)c3s2)C1)N1CCOCC1 | 3.44 | 8.25 | 1.8 | 1.94 | 0.93 | -0.42 | -0.08 | 2.19 | 8.13 | 1.17
COc1cc2ncn(-c3cc(OCc4ccccc4C(F)(F)F)c(C(=O)N(C)C)s3)c2cc1OC | 3.36 | 0.31 | 3.99 | -0.65 | 1.38 | -2.81 | 1.25 | 2.04 | 11.2 | 1.37
c1ccc(COc2ccc(Nc3ncnc4ccc(-c5ccco5)cc34)cc2)cc1 | -0.06 | -2.23 | -0.29 | 0.67 | -1.15 | 2.08 | 1.66 | 0.84 | 4.49 | 0.59
N#Cc1c(NC(=O)CN2CCOCC2)sc2c1CCCC2 | 7.99 | 3.63 | 3.93 | 4.93 | 3.32 | 2.47 | 3.82 | 1.87 | 4.64 | 4.93
CCN(CC)S(=O)(=O)c1ccc(OC)c(Nc2ncc(-c3ccccc3)o2)c1 | 87.8 | 3.78 | 6.46 | 3.41 | 48.3 | 7.63 | 13.6 | 4.39 | 24.8 | -0.3
CC(=O)Nc1cccc(C#Cc2cncnc2Nc2ccc(OCc3cccc(F)c3)c(Cl)c2)c1 | 2.18 | 1.33 | 0.94 | 0.96 | -0.24 | 2.26 | 5.18 | 1.97 | 3.76 | 0.86
CS(=O)(=O)CCNCc1ccc(-c2ccc3ncnc(Nc4ccc(OCc5ccccc5)c(C(F)(F)F)c4)c3c2)o1 | 4.84 | 2.36 | 4.65 | 3.39 | 2.42 | 1.13 | -2.89 | 3.56 | 5.95 | 3.91
COC(=O)c1sc(-n2cnc3cc(OC)c(OC)cc32)cc1OCc1ccccc1C(F)(F)F | 11.8 | 2.28 | 2.88 | 4.55 | 7.23 | -0.04 | 2.01 | 4.87 | 32.2 | 5.2
Fc1ccc(-c2nn3ccccc3c2-c2ccncc2)cc1 | 12.1 | -1.36 | -0.05 | -0.12 | 1.47 | -1.06 | 1.71 | 1.24 | 5.7 | 1.27
Nc1nc(-c2cccc(Cl)c2)c(-c2ccc3ncccc3n2)s1 | 7.87 | 1.78 | 8.71 | 4.73 | 6.56 | -0.42 | -0.36 | 2.31 | 8.23 | 6.27
Clc1ccc(-c2nn3ncccc3c2-c2ccnc(Nc3ccccc3)n2)cc1 | 66.9 | 1.51 | -1.04 | -3.61 | 9.51 | 3.31 | 39.8 | 13.9 | 60 | 1.38
CCn1c(-c2nonc2N)nc2c(C#CC(C)(C)O)nc(OC[C@H](N)c3ccccc3)cc21 | 1.58 | 1.78 | 10 | 0.36 | 0.72 | 3.28 | -0.5 | 2.85 | 3.65 | 5.32
COc1cc(Nc2nccc(Nc3ccc4c(C)n[nH]c4c3)n2)cc(OC)c1OC | 95.8 | 10.8 | 58.7 | 4.19 | 43.3 | 13.1 | 57.9 | 34.4 | 82.4 | 2.14
Cc1ccc2c(-c3ccnc(Nc4ccccc4)n3)c(-c3ccc(F)cc3)nn2n1 | 75.7 | 1.56 | -0.04 | 0.33 | 3.98 | 1.13 | 27.9 | 15.8 | 56.9 | 2.45
CCCN(CCS(C)(=O)=O)Cc1ccc(-c2ccc3ncnc(Nc4ccc(OCc5cccc(F)c5)c(Cl)c4)c3c2)o1 | 4.79 | 1.86 | 4.14 | 2.58 | 3.62 | 1.8 | 3.3 | 2.06 | 5.97 | 2.12
COc1cc(/C=N/Nc2ncnc3[nH]ncc23)ccc1O | 49.4 | 8.85 | 12.9 | 0.9 | 7.67 | 1.4 | 6.17 | 12.5 | 54.7 | 4.08
CN1CCC(n2cnc(-c3ccc(F)cc3)c2-c2ccnc(N)n2)CC1 | 9.51 | 5.49 | 7.78 | 4.69 | 3.03 | -0.68 | 3.94 | 2.45 | 13.7 | 2.54

Structure (SMILES) | inhibition [1] [%] | inhibition [2] [%] | inhibition [3] [%] | inhibition [4] [%] | inhibition [5] [%] | inhibition [6] [%] | inhibition [7] [%] | inhibition [8] [%] | inhibition [9] [%] | inhibition [10] [%]
COc1ccc(-c2cc3c(N)ncnc3o2)cc1 | 8.52 | 1.15 | 0.89 | -0.3 | -2.59 | 4.17 | 2.93 | 0.2 | 5.93 | -0.7
NS(=O)(=O)c1ccc(N/N=C2\C(=O)Nc3ccc4ncccc4c32)cc1 | 90.7 | 5.95 | 23.6 | 10.2 | 69.4 | 3.66 | 36.8 | 5.5 | 30.1 | 2.17
CC(C)(CO)CNC(=O)c1ccc2c(c1)/C(=N/Nc1ccc(S(N)(=O)=O)cc1)C(=O)N2 | 6.13 | -0.32 | 9.15 | -1.23 | -1.94 | -0.35 | 1.1 | 0.12 | 3.08 | -1.7
CCc1nn2ncccc2c1-c1ccnc(NC2CC2)n1 | 7.72 | 0.04 | 1.83 | 1.32 | 2.12 | 0.78 | 3.12 | 2.82 | 6.75 | 3.02
COc1ccc(-c2nn3ncccc3c2-c2ccnc(Nc3ccc4c(c3)OCCO4)n2)cc1 | 85.2 | -1.73 | 0.8 | 3.74 | 34.7 | 9.03 | 61.7 | 34.8 | 66.8 | 3.69
[O-][S+]1CCN(Cc2ccc(-c3ccc4ncnc(Nc5ccc(OCc6cccc(F)c6)c(Cl)c5)c4c3)o2)CC1 | 10.1 | 6.9 | 3.81 | 2.75 | 5.16 | -2.67 | -0.28 | 2.85 | 8.2 | 7.04
Fc1ccc(-c2cc(-c3c[nH]nc3-c3ccccn3)ccn2)cc1 | 6.81 | 1.94 | 4.27 | 4.29 | 8.03 | -3.44 | 1.08 | 1.94 | 2.35 | 4.6
Cc1ccc(O)cc1Nc1ccnc2cc(-c3ccccn3)ccc12 | 43.1 | 23.5 | 73.7 | 4.94 | 3.09 | 3.25 | 41.2 | 33.6 | 76.6 | 10.9
CN(C)CCOc1ccc(-c2nc(-c3ccncc3)c(-c3ccc4c(c3)CC/C4=N\O)[nH]2)cc1 | 5.36 | 1.54 | 6.73 | 3.27 | 9.66 | 1.4 | 5.96 | 2.08 | 13.5 | 2.54
COc1ccc2[nH]c3c4[nH]c5ccc(OC)cc5c4c4c(c3c2c1)C(=O)NC4=O | 79.9 | 31.6 | 75.4 | 6.78 | 44.2 | 3.53 | 31.2 | 4.72 | 21.1 | 37.8
COc1ccc2c(-c3ccnc(Nc4cccc(OC(F)(F)F)c4)n3)cnn2n1 | 45.9 | 7.04 | 6.99 | 2.93 | 11.2 | -0.57 | 5.63 | 1.54 | 5.72 | 3.12
CS(=O)(=O)CCNCc1coc(-c2ccc3ncnc(Nc4ccc(OCc5ccccc5)cc4)c3c2)c1 | 8.33 | 0.03 | 1.72 | 2.17 | 3.24 | 0.76 | 2.94 | 3.8 | 14.4 | 4.91
CCOc1ccc2c(-c3ccnc(Nc4cccc(C(F)(F)F)c4)n3)cnn2n1 | 17.8 | 0.23 | 2.91 | 1.24 | 3.49 | -1.27 | 0.29 | 2.98 | 7.3 | 2.51
CCCN1CCC(c2ccc(Nc3nc(Nc4cc(F)ccc4C(N)=O)c4cc[nH]c4n3)c(OC)c2)CC1 | 23.6 | 7.89 | 4.96 | 4.05 | 8.96 | -2.53 | 1.43 | 2.44 | 9.44 | 94.6
NC(=O)c1sc(-n2cnc3ccc(C(F)(F)F)cc32)cc1OCc1ccccc1Br | 5.18 | 5.27 | 5.73 | 2.58 | 3.8 | -0.43 | -0.61 | -0.17 | 1.85 | 3.16
CC(C)COC(=O)c1ccc2c(c1)/C(=C/Nc1ccc(S(N)(=O)=O)cc1)C(=O)N2 | 24.6 | 2.4 | 35.2 | -2.43 | 6.53 | 2.21 | 5.62 | 0.55 | 13.9 | 0.07
